Compound activity (PubChem)
Compounds with a hit are over-represented: about 7% of the library has one in this group of screens.
HP1b binding inh: inhibitors of HP1-beta chromodomain binding to methylated histone tails | hit rate 0.56% among 390,000 | AlphaScreen HP1-beta / biotin-H3K9me3 peptide binding | Potency, µM (series often up to 114 µM), without a hit: at the highest dose activity change, negative = inhibition, most hits filed as inhibitors | P83916; note: potency is the fitted concentration of half-maximal effect; nearly all actives have a fitted effect of over 70% in size
Target sequence (P83916 whole entry, looked up): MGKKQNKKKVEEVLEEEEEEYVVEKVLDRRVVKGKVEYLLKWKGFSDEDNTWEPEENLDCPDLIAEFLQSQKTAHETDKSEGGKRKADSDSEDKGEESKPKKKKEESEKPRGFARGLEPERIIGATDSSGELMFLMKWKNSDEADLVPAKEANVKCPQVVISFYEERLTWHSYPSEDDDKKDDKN
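Compound inhibition of the preformed complex between 50 nM HP1-beta and 50 nM biotinylated H3K9me3 peptide was read by AlphaScreen. Buffer was PBS pH 7.4 with 0.01% Tween-20. Incubations ran 30 min at room temperature, with 10 ug/mL donor/acceptor beads.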
PI5P4Ka inh: PI5P4K alpha (human) kinase inhibition; PI5P4Kalpha enzyme, ADP-Glo luminescence, 60 min; hits give low values; max response, %; hit rate 1.2% among 330,000; active = max response of -50% or lower; inconclusive = between -30% and -50%; inactive = -30% or higher; note: value at the top dose of about 77 µM; % is set by controls: 0 for no effect and ±100 for the full control effect
Target sequence (P48426 whole entry, looked up): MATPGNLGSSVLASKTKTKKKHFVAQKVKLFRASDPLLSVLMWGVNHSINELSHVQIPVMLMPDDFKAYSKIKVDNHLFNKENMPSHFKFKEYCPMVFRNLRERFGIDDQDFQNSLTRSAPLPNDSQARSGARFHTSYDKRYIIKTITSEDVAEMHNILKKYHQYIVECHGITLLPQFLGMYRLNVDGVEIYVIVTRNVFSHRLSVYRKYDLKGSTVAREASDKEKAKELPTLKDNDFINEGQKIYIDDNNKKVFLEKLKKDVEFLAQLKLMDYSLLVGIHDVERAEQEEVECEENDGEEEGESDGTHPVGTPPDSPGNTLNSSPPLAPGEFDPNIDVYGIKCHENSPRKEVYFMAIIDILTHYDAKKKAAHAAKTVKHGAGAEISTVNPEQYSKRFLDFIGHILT
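PI5P4Kalpha ADP-Glo assay; 5 microM ATP final; 60 min RT reaction; HEPES pH 7.4/EGTA/CHAPS, 5% DMSO; controls lacking substrate or enzyme; luminescent end-point.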
PLK1 PBD block: blocks phosphopeptide binding to human PLK1 polo-box domain | Potency, µM, for the others: max response, negative = inhibition, most hits filed as inhibitors | P53350 | Plk1 PBD binding of FITC phosphopeptide, fluorescence polarization | hit rate 2.8% among 360,000; note: potency is the fitted concentration of half-maximal effect; series mostly up to about 57 µM; % is set by controls: 0 for no effect and ±100 for the full control effect; nearly all actives have a fitted effect of over 65% in size
GCN5L2 inh: GCN5L2 (KAT2A) acetyltransferase inhibition; GCN5L2 HAT assay, ThioGlo1 CoA-SH fluorescence; Potency, µM (highest dose often 58.9 µM), inactives show at the highest dose activity change, negative = inhibition, actives largely listed as inhibitors; hit rate 0.21% among 390,000; note: potency is the fitted concentration of half-maximal effect; % is set by controls: 0 for no effect and ±100 for the full control effect
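qHTS, 1536-well. 20nM enzyme, pH 7.5 HEPES/EDTA/Tween-20 buffer; 15 min compound preinc., RT. Start: 75uM H3(1-25), 70uM AcCoA, 50uM ThioGlo1. Read Ex340/Em540 at t=0 (autofluorescence flag) and t=20 min.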
BAZ2B block: inhibitors of human BAZ2B bromodomain; AlphaScreen BAZ2B-H3K14Ac peptide displacement; Potency, µM (doses to about 114 µM), inactives show top-dose activity change, negative = inhibition, actives largely listed as inhibitors; hit rate 4.4% among 360,000; note: potency is the fitted concentration of half-maximal effect; % is set by controls: 0 for no effect and ±100 for the full control effect; nearly all actives have a fitted effect of over 60% in size
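Inhibition is scored as reduced AlphaScreen emission. The BAZ2B/b-H3(5-23)K14Ac complex (50 nM each) in PBS pH 7.4, 0.01% Tween-20 meets compound (up to 110 uM) for 30 min at RT before bead addition.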
JMJD2A Tudor: blocks the human JMJD2A Tudor domain; Potency, µM (top dose mostly 114 µM), for inactives: at the top dose activity change, negative = inhibition, usual class: inhibitors; AlphaScreen JMJD2A-Tudor / H3K4me3 peptide binding; AID 504339; hit rate 4.4% among 390,000; note: potency is the fitted concentration of half-maximal effect; % is set by controls: 0 for no effect and ±100 for the full control effect; nearly all actives have a fitted effect of over 50% in size
Starred values were filed as active, the others as inactive; ? = inconclusive; . = no result given; [ ] = remark or other dose. Unless noted, calls come from the whole dose curve; as a rule, active = well fitted curve in the direction sought with a large enough effect; inconclusive = small, poorly fitted or top-dose-only effect, or another doubt; inactive = no such curve, though single readings can be large; an effect the other way counts as inactive or inconclusive.

SMILES | HP1b binding inh | PI5P4Ka inh | PLK1 PBD block | GCN5L2 inh | BAZ2B block | JMJD2A Tudor
O=C(O)COc1ccc(C(=O)c2cccs2)c(Cl)c1Cl | . | . | . | -5% | . | .
COc1ccc(OC)c(CNc2ncc(-c3cccc([N+](=O)[O-])c3)n2C)c1 | 14µM* | -1 | 0% | -4% | 50µM* | 45µM*
CC(=O)NC1=C(NC2CCS(=O)(=O)C2)C(=O)c2ccccc2C1=O (stereo unspecified) | 45µM* | -17 | ? | -17% | -19% | 20µM*
CC(=O)C(Sc1nnnn1-c1ccc(O)cc1)c1ccccc1 (stereo unspecified) | 30% | -3 | -7% | -17% | 3% | -4%
COc1ccc(-n2c(=O)c3c(c4cc(OC)ccc4n3C)n(CCC(C)C)c2=O)cc1 | 52% | . | . | 1% | 5% | -2%
CCC(C)N1C(=O)N(c2cccc(Cl)c2)C(C)(O)CC1(C)C (stereo unspecified) | 30% | -7 | -12% | -2% | 2% | -5%
Cc1ccc(NS(=O)(=O)c2ccc3c(c2)CCC(C)(C)O3)cc1C | . | . | . | . | . | -6%
COc1ccc(/C=C2\SC(=S)N(CCCC(=O)NNC(=O)c3ccccc3O)C2=O)cc1 | ? | 14 | 24µM* | 1% | 50µM* | -13%[11.4 µM]
Cc1cc(C2CCCCC2)n(O)c(=O)c1 | 25% | -2 | -8% | ? | 79µM* | ?
COc1cccc(C(C[N+](=O)[O-])c2c(C)[nH]n(-c3ccccc3)c2=O)c1 (stereo unspecified) | -11%[57 µM] | -14 | 30µM* | -17% | ? | -32%
CC(=O)Nc1ccc(NC(=O)C(C)OC(=O)[C@@H]2CCCN2C(=O)c2cccs2)cc1 (stereo partly specified) | 30% | -6 | 7% | -1% | . | 1%
COc1ccc2c3c(cccc13)C(=O)CC2 | 45% | -14 | 9.5µM* | -29% | 16% | 16%
CCOc1ccccc1CNS(=O)(=O)c1cnc(N)nc1 | 25%[57 µM] | . | . | 3% | 2% | -20%
COc1ccc(NS(=O)(=O)c2cccc(C(=O)NN=Cc3ccc(OC)cc3OC)c2)cc1 | 32% | 0 | 4% | -6% | . | -16%
COc1cc2c(cc1OC)C1O[C@](c3ccsc3)(C2)Oc2cc(C)n(Cc3ccccc3)c(=O)c21 | . | . | . | -9%[12.7 µM] | 4µM* | .
N#C/C(=C/C1=C(N2CCOCC2)C(=C/c2ccccc2)/CC1)C(=O)Nc1ccccc1F | 5µM* | 1 | 0% | . | . | 10µM*
Cc1cccc(NC(=O)c2ccc(N3CCCCC3)c([N+](=O)[O-])c2)n1 | ? | -1 | -5% | -3% | 11µM* | ?
CCCCC(=O)OCC(=O)C1(O)Cc2c(O)c3c(c(O)c2C(OC2CC(NC(=O)C(F)(F)F)C(O)C(C)O2)C1)C(=O)c1c(OC)cccc1C3=O (stereo unspecified) | ? | -6 | -7% | . | . | ?
Cc1ccc(S(=O)(=O)N2CCOCC2)cc1NC(=O)CN1CCN(C)CC1 | 14% | -5 | 3% | -2% | 0% | -15%
CCC(C)NC(=O)c1cc(C)no1 (stereo unspecified) | ? | 2 | 30µM* | -1% | 6% | -21%[57.1 µM]
O=C(NC1CC(=O)N(c2ccccc2)C1)C(c1ccccc1)c1ccccc1 (stereo unspecified) | 25% | . | . | 2% | 3% | -12%
CC1CC(C)CN(C(=O)c2cccc3c2-c2ccccc2C3=O)C1 (stereo unspecified) | 22% | -3 | 6% | -13% | -22% | -19%
O=C(Nc1ccccc1C(F)(F)F)NC1(C(=O)N2CCOCC2)CCCCC1 | -38%[57 µM] | -88* | 6.7µM* | . | . | 8.9µM*
CC(NC(=O)c1ccco1)C(c1cccs1)N1CCN(c2ccc(F)cc2)CC1 (stereo unspecified) | -15% | . | -10% | -9% | 50µM* | -35%
O=S(=O)(CCN1CCCCC1)Oc1ccc(Cl)cc1Cl | 58% | 0 | 12µM* | -1% | -2% | -11%
SMILES | HP1b binding inh | PI5P4Ka inh | PLK1 PBD block | GCN5L2 inh | BAZ2B block | JMJD2A Tudor
COc1ccc(C(=O)O)cc1S(=O)(=O)Nc1ccc(C)cc1 | 6% | -17 | -11% | -3% | -9% | -25%
CCOC(=O)N1CCN(C2=C(NS(=O)(=O)c3ccc(C)cc3)C(=O)c3ccccc3C2=O)CC1 | 20µM* | 2 | ? | -8% | 8.9µM* | 22µM*
CCCn1nnnc1NC(=O)c1cc(Br)ccc1OC | 20% | -2 | -11% | -6% | ? | -12%
N#C[C@H]1[C@H](c2ccccc2)[C@](C#N)(C(=O)c2ccccc2)[C@@H]2C=Cc3ccccc3N21 | . | . | . | -2% | 28µM* | .
CC(C)Cc1c2c([nH]c(=S)c1C#N)CCCC2 | -24% | ? | 27µM* | 2% | -30% | 56µM*
Cc1ccc2[nH]c(CSc3nnc(NC(=O)c4ccccc4C)s3)cc(=O)c2c1 | 23%[57 µM] | . | . | ? | 56µM* | -21%
CCCCSc1nc2c([nH]1)c(=S)n(C)c(=O)n2C | 6% | -9 | -9% | . | . | -17%
COC(=O)C1=C(\O)CCCC/C=C\1C(=O)O | 13% | 22 | -7% | . | . | -10%
O=C(c1ccc(OC2CCN(Cc3ccccc3C(F)(F)F)CC2)cc1)N1CCCCC1 | 8% | 15 | -4% | ? | -14% | -18%
CC(=NCc1ccccc1)c1ccc(O)cc1O | . | 1 | -2% | . | . | .
CN(Cc1c(F)cccc1Cl)C(=O)CCc1c[nH]c2ccccc12 | -17% | -2 | 1% | -7% | 71µM* | ?
c1ccc2cc(CNCc3cccc4ccccc34)ccc2c1 | 111% | 16 | 3% | 3% | 20% | 23%
Cc1ccc(S(=O)(=O)N2[C@@H](c3ccc(Br)cc3)C(C(=O)O)=CC[C@H]2c2ccc(Cl)cc2)cc1 | 1% | -6 | 27µM* | ? | . | -12%
CCOc1ccc(C(=O)Nc2ccc(-c3nc4ccccc4[nH]3)cc2)cc1[N+](=O)[O-] | 61% | -4 | 4% | -3% | -25% | 79µM*
c1ccc(-c2ccccc2OCCOCCN2CCNCC2)cc1 | -7% | -1 | -13% | -9% | 22µM* | -2%
O=C(O)c1ccc(NC(=S)NC(=O)c2cccc(COc3ccccc3)c2)cc1 | -1% | -55* | ? | -3% | -38% | -24%
COc1cc(OC)c(-c2sc(Nc3ccccc3)n[n+]2-c2ccc(F)cc2)cc1OC | 41% | 0 | -12% | -8% | -7% | -12%
O=C(CN1CCN(c2ccc(F)cc2)CC1)NCc1ccc(F)cc1 | 24% | 7 | -6% | 2% | -23% | -6%
C(#Cc1c(-c2ccsc2)sc2ccccc12)c1ccsc1 | 178% | 1 | -15% | -2% | . | 139%
Cc1c(Cl)cccc1NC(=O)C(C)N(c1ccccc1)S(C)(=O)=O (stereo unspecified) | 11% | . | . | 1% | 6% | -18%
